Laboratory results taken from PubChem BioAssay (NCI).
The panel holds about 79,000 compounds, 15% with a hit somewhere; the sample as a whole holds those more often. Activity calls are given as the source filed them. Rule as the data show it: active = growth inhibition above about 70%; inactive = the rest.

Columns and labels:
[1] = NCI Yeast Anticancer Drug Screen. Data for the rad52 strain (AID 147);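 also: 0% = growth of vehicle-treated control cultures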; conditions: S. cerevisiae rad52 mutant growth inhibition, stronger effect = higher value
How it was run: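 Compounds are applied to a genetically defined yeast strain lacking normal DNA damage repair, and inhibition of growth is expressed relative to cultures given vehicle only.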

[2] = NCI Yeast Anticancer Drug Screen. Data for the wt1 strain (AID 149);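 also: 0% = growth of vehicle-treated wt1 cultures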; conditions: S. cerevisiae wt1 strain (SPY 50644) growth inhibition, stronger effect = higher value
How it was run: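 Each compound is tested on wt1 yeast and the loss of growth versus vehicle gives the inhibition value.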

[3] = NCI Yeast Anticancer Drug Screen. Data for the rad50EPP+ strain (AID 151);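 also: 0% = growth of vehicle-treated control cultures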; conditions: S. cerevisiae rad50 mutant strain, stronger effect = higher value
How it was run: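 Compounds were applied to the rad50EPP+ yeast strain, which bears a defined DNA repair alteration, and growth inhibition was determined relative to vehicle-treated cultures.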

[4] = NCI Yeast Anticancer Drug Screen. Data for the mgt1 strain (AID 153); conditions: S. cerevisiae mgt1 mutant growth inhibition, stronger effect = higher value
How it was run: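 Strain: mgt1 yeast, one of a set carrying defined DNA damage repair or cell cycle control alterations. Compound-treated growth compared with vehicle.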

[5] = NCI Yeast Anticancer Drug Screen. Data for the rad50 strain (AID 155);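 also: 0% = growth of vehicle-only cultures of the same strain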; conditions: S. cerevisiae rad50 strain growth inhibition, stronger effect = higher value
How it was run: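 Vehicle-treated cultures provide the reference for the growth inhibition reported for compound-exposed, repair-deficient yeast.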

[6] = NCI Yeast Anticancer Drug Screen. Data for the mec2-1 strain (AID 157); conditions: S. cerevisiae mec2-1 strain, stronger effect = higher value
How it was run: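 Strain: mec2-1 (DNA repair/cell cycle alteration). Compound exposure, then growth measured; inhibition expressed relative to vehicle.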

[7] = NCI Yeast Anticancer Drug Screen. Data for the sgs1 mgt1 strain (AID 161);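 also: 0% = growth of cultures given vehicle only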; conditions: S. cerevisiae sgs1 mgt1 strain, stronger effect = higher value
How it was run: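 Genetically altered yeast, compound exposure, growth inhibition relative to vehicle.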

[8] = NCI Yeast Anticancer Drug Screen. Data for the CLN2oe strain (AID 163);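 also: 0% = growth of vehicle-only control cultures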; conditions: S. cerevisiae CLN2oe strain, stronger effect = higher value
How it was run: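 Growth of a genetically modified yeast strain is measured after compound exposure and compared with cultures given vehicle alone.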

[9] = NCI Yeast Anticancer Drug Screen. Data for the cln2 rad14 strain (AID 165);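 also: 0% = growth equal to vehicle treated cultures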; conditions: S. cerevisiae cln2 rad14 strain, stronger effect = higher value
How it was run: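 Compounds are applied to the cln2 rad14 yeast strain, and growth is then compared with that of vehicle-treated cultures to give inhibition.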

[10] = NCI Yeast Anticancer Drug Screen. Data for the bub3 strain (AID 167); conditions: S. cerevisiae bub3 mutant strain, stronger effect = higher value
How it was run: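 Mutant yeast screening strain plus compound; vehicle-treated cultures serve as the 0% inhibition reference.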

[11] = NCI Yeast Anticancer Drug Screen. Data for the wt2 strain (AID 169); conditions: S. cerevisiae wt2 strain growth inhibition, stronger effect = higher value
How it was run: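 This strain belongs to a panel of yeast strains with defined genetic alterations in DNA damage repair or cell cycle control. Compounds are applied, and growth inhibition is measured against vehicle-treated cultures.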

[12] = NCI Yeast Anticancer Drug Screen. Data for the mlh1 strain (AID 171);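 also: 0% = growth of vehicle-treated control cultures of the same strain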; conditions: S. cerevisiae mlh1 strain growth inhibition, stronger effect = higher value
How it was run: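 Growth of the mutant yeast strain after compound exposure, expressed as inhibition relative to vehicle-only controls.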

[13] = NCI Yeast Anticancer Drug Screen. Data for the sgs1 strain (AID 173);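 also: 0% = growth of vehicle-only control cultures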; conditions: S. cerevisiae sgs1 mutant, stronger effect = higher value
How it was run: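 Growth of a yeast strain bearing a defined genetic alteration is measured after compound treatment. Inhibition is expressed relative to vehicle-only controls.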

[14] = NCI Yeast Anticancer Drug Screen. Data for the mlh1 rad18 strain (AID 175); conditions: S. cerevisiae mlh1 rad18 strain growth inhibition, stronger effect = higher value
How it was run: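 Read-out is yeast growth inhibition, calculated against vehicle-only controls. The compound was applied to a strain engineered with DNA damage repair alterations.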

[15] = NCI Yeast Anticancer Drug Screen. Data for the rad18 strain (AID 177); conditions: S. cerevisiae rad18 mutant growth inhibition, stronger effect = higher value
How it was run: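 Growth of the mutant yeast strain after compound exposure, normalised to vehicle-only cultures.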

[16] = NCI Yeast Anticancer Drug Screen. Data for the rad14 strain (AID 159);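 also: 0% = growth of vehicle-treated control cultures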; conditions: S. cerevisiae rad14 strain growth inhibition, stronger effect = higher value
How it was run: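 Inhibition of growth is reported for a repair-deficient yeast mutant following compound treatment, calculated relative to cultures that received vehicle.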

[17] = at 5.0 µM (retest, dose inferred, filed as 0.5)
[18] = at 50.0 µM (retest, dose inferred, filed as 5.0)

Measured: growth inhibition

Cn1c2ccccc2c(=O)c2cc(NC(=O)CCCCC(=O)Nc3ccc4c(c3)c(=O)c3ccccc3n4C)ccc21
inactive: [1]; at 1.2 µM 0% | [1]; at 3.7 µM 6% | [1]; at 11.0 µM 35% | [2]; at 1.2 µM 4% | [2]; at 3.7 µM -4% | [2]; at 11.0 µM -1% | [2]; at 33.0 µM 4% | [2]; at 100.0 µM 20% | [3]; at 1.2 µM -1% | [3]; at 3.7 µM 4% | [3]; at 11.0 µM 14% | [3]; at 33.0 µM 55% | [4]; at 1.2 µM 1% | [4]; at 3.7 µM 6% | [4]; at 11.0 µM -9% | [4]; at 33.0 µM -3% | [4]; at 100.0 µM 46% | [5]; at 1.2 µM 0% | [5]; at 3.7 µM 11% | [5]; [17] 9% | [5]; at 11.0 µM 41% | [6]; at 1.2 µM -5% | [6]; at 3.7 µM -2% | [6]; [17] -7% | [6]; at 11.0 µM 2% | [6]; at 33.0 µM 13% | [6]; [18] 6% | [6]; at 50.0 µM 12.4% | [6]; at 100.0 µM 47% | [7]; [17] -4% | [7]; [18] 16% | [7]; at 50.0 µM -1.45% | [8]; at 1.2 µM -6% | [8]; at 3.7 µM -4% | [8]; at 11.0 µM -8% | [8]; at 33.0 µM 3% | [8]; at 100.0 µM 27% | [9]; [17] -1% | [9]; [18] 5% | [9]; at 50.0 µM -12.1% | [10]; at 1.2 µM -4% | [10]; at 3.7 µM -5% | [10]; [17] 1% | [10]; at 11.0 µM -5% | [10]; at 33.0 µM -3% | [10]; [18] 10% | [10]; at 50.0 µM -22.2% | [10]; at 100.0 µM 19% | [11]; at 1.2 µM -3% | [11]; at 3.7 µM -2% | [11]; at 11.0 µM -1% | [11]; at 33.0 µM 10% | [11]; at 100.0 µM 40% | [12]; at 1.2 µM 0% | [12]; at 3.7 µM 2% | [12]; at 11.0 µM 3% | [12]; at 33.0 µM 24% | [12]; at 100.0 µM 66% | [13]; at 1.2 µM -5% | [13]; at 3.7 µM -6% | [13]; at 11.0 µM -6% | [13]; at 33.0 µM 4% | [13]; at 100.0 µM 49% | [14]; [17] 9% | [14]; [18] 9% | [14]; at 50.0 µM 62.8% | [15]; at 1.2 µM 1% | [15]; at 3.7 µM 0% | [15]; at 11.0 µM 3% | [15]; at 33.0 µM 49%
active: [1]; at 33.0 µM 76% | [1]; at 100.0 µM 87% | [3]; at 100.0 µM 80% | [5]; at 33.0 µM 76% | [5]; [18] 82% | [5]; at 50.0 µM 80.5% | [5]; at 100.0 µM 78% | [15]; at 100.0 µM 79%

CC(C(=O)N1C(=O)N(C(=O)[C@H](C)C(O)c2ccccc2)[C@H](c2ccccc2)[C@H]1c1ccccc1)[C@@H](O)c1ccccc1 (stereo partly specified)
active: [5]; at 50.0 µM 80.1% | [6]; at 50.0 µM 73.2% | [7]; at 50.0 µM 83.4% | [9]; [17] 71% | [9]; at 50.0 µM 77.2% | [10]; [18] 90% | [10]; at 50.0 µM 84.2% | [13]; at 100.0 µM 70% | [14]; at 50.0 µM 82.2%
inactive: [1]; at 1.2 µM -1% | [1]; at 3.7 µM -2% | [1]; at 11.0 µM 11% | [1]; at 33.0 µM 37% | [1]; at 100.0 µM 62% | [2]; at 1.2 µM 1% | [2]; at 3.7 µM -1% | [2]; at 11.0 µM -2% | [2]; at 33.0 µM 17% | [2]; at 100.0 µM 36% | [4]; at 1.2 µM -6% | [4]; at 3.7 µM -9% | [4]; at 11.0 µM 4% | [4]; at 33.0 µM 25% | [4]; at 100.0 µM 59% | [5]; at 1.2 µM -7% | [5]; at 3.7 µM -15% | [5]; [17] -5% | [5]; at 11.0 µM -9% | [5]; at 33.0 µM 41% | [5]; [18] 39% | [5]; at 100.0 µM 56% | [6]; at 1.2 µM -5% | [6]; at 3.7 µM -1% | [6]; [17] -14% | [6]; at 11.0 µM 8% | [6]; at 33.0 µM 33% | [6]; [18] 51% | [6]; at 100.0 µM 55% | [16]; at 1.2 µM -7% | [16]; at 3.7 µM -12% | [16]; at 11.0 µM 1% | [16]; at 33.0 µM 15% | [16]; at 100.0 µM 36% | [7]; [17] -12% | [7]; [18] 38% | [8]; at 1.2 µM -11% | [8]; at 3.7 µM -13% | [8]; at 11.0 µM 12% | [8]; at 33.0 µM 36% | [8]; at 100.0 µM 51% | [9]; [18] 59% | [10]; at 1.2 µM -4% | [10]; at 3.7 µM -3% | [10]; [17] -27% | [10]; at 11.0 µM 5% | [10]; at 33.0 µM 23% | [10]; at 100.0 µM 48% | [11]; at 1.2 µM -8% | [11]; at 3.7 µM -7% | [11]; at 11.0 µM 4% | [11]; at 33.0 µM 41% | [11]; at 100.0 µM 62% | [12]; at 1.2 µM -3% | [12]; at 3.7 µM -4% | [12]; at 11.0 µM 14% | [12]; at 33.0 µM 45% | [12]; at 100.0 µM 57% | [13]; at 1.2 µM -2% | [13]; at 3.7 µM 2% | [13]; at 11.0 µM 30% | [13]; at 33.0 µM 65% | [14]; [17] 7% | [14]; [18] 37% | [15]; at 1.2 µM 0% | [15]; at 3.7 µM 6% | [15]; at 11.0 µM 25% | [15]; at 33.0 µM 45% | [15]; at 100.0 µM 53%
